Screening results as filed in PubChem.
A selection: hits, their analogues and other compounds. The true share with any hit is near 3.2%.
Mtb betalactam – beta-lactam sensitization of Mtb H37Rv; M. tuberculosis H37Rv growth with meropenem, percent inhibition; inhibition, % at 25 µM; actives 0.27% (n = 330,000); AID 434955; call rule not given here;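 also: growth measured after seven days incubation then overnight dye step; 0% = bacteria only wells and 100% = bacteria with antibiotic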
Mtb FBA inh – Mtb fructose-bisphosphate aldolase inhibition | P9WQA3 | purified M. tuberculosis FBA, fluorescence read-out | inhibition, % at 1 µM | actives 2.3% (n = 360,000); in the data active = inhibition above about 27%;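 also: 0% = vehicle and 100% = reference inhibitor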
Rv3671c protease – Rv3671c (M. tuberculosis) protease inhibition; P9WHR9; inhibition, % at 5.96 µM; actives 0.048% (n = 320,000); AID 2606; in the data active = inhibition above about 38%;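 also: extracellular domain of Rv3671c used as enzyme; 0% = enzyme with DMSO and 100% = no enzyme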
PriA SSB inh – K. pneumoniae PriA-SSBct interaction inhibition. AlphaScreen SSBct-PriA binding, biotinylated peptide. inhibition, % at 33 µM. actives 0.6% (n = 430,000); in the data active = inhibition mostly above about 37%, no sharp cut-off; inactive = mostly below about 20%;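 also: plate controls were negative control peptide for no effect and reference peptide for full effect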
GDH-TPI counter – GDH-TPI coupled enzyme inhibition counter-screen. GDH-TPI coupled enzyme counterscreen, NADH absorbance. inhibition, % at 4.8 µM. actives 1.2% (n = 360,000); in the data active = inhibition above about 30%;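 also: 0% = DMSO wells and 100% = wells lacking the enzyme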
UGM FP inh – Mtb UDP-galactopyranose mutase inhibition | P9WIQ1 | purified UGM, fluorescence polarization probe displacement | inhibition, % at 10 µM | actives 0.06% (n = 320,000) | AID 504406; in the data active = inhibition above about 10%, passing the limit was not always enough
Target sequence (P9WIQ1 whole entry, looked up): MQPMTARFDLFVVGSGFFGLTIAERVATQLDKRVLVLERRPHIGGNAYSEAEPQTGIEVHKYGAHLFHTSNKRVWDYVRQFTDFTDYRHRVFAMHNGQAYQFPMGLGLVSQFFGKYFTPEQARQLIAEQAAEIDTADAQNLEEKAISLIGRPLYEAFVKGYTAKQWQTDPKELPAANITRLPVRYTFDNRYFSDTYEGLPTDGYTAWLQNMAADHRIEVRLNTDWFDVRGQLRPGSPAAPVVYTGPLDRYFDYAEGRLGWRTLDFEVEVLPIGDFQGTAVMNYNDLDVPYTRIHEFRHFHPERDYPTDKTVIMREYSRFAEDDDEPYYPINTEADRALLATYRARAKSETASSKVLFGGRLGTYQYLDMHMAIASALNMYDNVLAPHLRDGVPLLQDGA
Starred values were filed as active, the others as inactive; i = inactive; ? = inconclusive; · = not tested or not shown; + = active, no number; ! = a repeat was not active.

SMILES	Mtb betalactam	Mtb FBA inh	Rv3671c protease	PriA SSB inh	GDH-TPI counter	UGM FP inh
CCCCNC(=O)N(O)C1N(N=Cc2ccccc2F)C(=S)SC1(C)C (stereo not given)	·	·	·	6	·	·
O=C(NCCc1ccc(Cl)cc1)c1ccc2c(=O)n3c(nc2c1)SCCC3	·	·	·	-12	·	·
O=C(Nc1ccc(S(=O)(=O)Nc2ncccn2)cc1)c1csc2nc(-c3ccc(F)cc3)cn12	·	·	·	9	·	·
C/C(C=NNC(=O)c1cccc(F)c1)=C\c1ccccc1	·	·	·	-8	·	·
CC(C)(c1ccc(O)cc1)c1ccc(O)cc1	2	-2	-11	2	6	3
O=C(N/N=C/c1sc(=O)n(-c2ccccc2)c1Cl)c1ccncc1	98	-3	6	·	36*	0
COc1ccc(-c2nc3ccc(C)cn3c2Cc2ccc(C)cc2)cc1OC	·	27	·	·	·	·
Cc1cc(C)cc(-n2c3ccc(NC(=S)NC4CCCCC4)cc3c(=O)n2C)c1	·	12	·	·	3	·
CCc1cccc(C)c1NC(=S)NCCc1c(C)[nH]c2ccc(C)cc12	-1	4	2	40*	0	5
COc1ccccc1N1CCN(C(c2cc3ccc(C)cc3[nH]c2=O)c2nnnn2C2CCCC2)CC1 (stereo not given)	3	4	2	-6	34*	1
Cc1cccc2cc(C#N)c(NCCNC(=O)NC3CCCCC3)nc12	-4	4	7	9	0	-1
Cc1cc(=S)[nH]c(=S)[nH]1	-6	-1	-6	-12	35*	2
O=C(O)COc1ccccc1/C=C1\SC(=S)N(NC(=O)c2ccccc2O)C1=O	-1	-3	-9	-4	33*	-1
O=C(CSc1nc2ccccc2c(=O)[nH]1)Nc1ccc([N+](=O)[O-])cc1	-7	4	-3	1	38*	2
CCOc1ccc(NC(C)=CC(=O)c2ccc(C)o2)cc1	·	·	·	11	·	·
CCCNC(=O)C(=O)NCc1ccsc1	·	·	·	4	·	·
COc1ccc(/C=C(\NC(=O)c2ccco2)C(=O)Nc2ccc(C(C)=O)cc2)cc1	0	-2	·	-6	33*	-2
Cc1noc(Cc2ccccc2NC(=O)Cc2ccccc2Cl)n1	·	·	·	-8	·	·
COc1cccc2c(=O)c3c(cnn3C)n(C)c12	8	+	0	-39	1	7
O=C(Nc1nc(-c2ccccn2)cs1)c1ccc(N2CCCC2)nn1	·	·	·	72*	·	·
O=C1Nc2ccccc2/C1=C/c1cnc[nH]1	-5	-6	-1	8	31*	-3
CC1(c2ccccc2)NC(=O)N(CC(=O)Nc2ccc3c(c2)OCO3)C1=O (stereo not given)	-6	5	-4	-12	6	1
COc1cc(/C=C/c2nc3ccccc3c(=O)n2-c2cccc(O)c2)ccc1O	43	-4	2	-4	47*	-2
CCN(C[C@H]1N[C@@](Cc2ccccc2)(C(=O)OC)[C@H]2C(=O)N(Cc3ccccc3)C(=O)[C@@H]12)S(=O)(=O)c1ccc(-c2ccccc2)cc1	-10	5	-8	-11	32*	-1
N#C/C(=C\c1ccco1)C(=O)Nc1cccc2ncccc12	-1	3	3	7	33*	-2
SMILES	Mtb betalactam	Mtb FBA inh	Rv3671c protease	PriA SSB inh	GDH-TPI counter	UGM FP inh
O=C(NN=Cc1cccnc1)c1sc2ccccc2c1Cl	·	·	·	-1	·	·
O=C(N/N=C/C=C/c1ccco1)c1cccnc1	3	-4	-12	·	38*	0
CC(=C/c1ccccc1)/C=C1/SC(N2CCOCC2)=NC1=O	?	0	2	-13	32*	2
Cc1cc(C)cc(-n2ccnc2SCC(=O)Nc2ccc3c(c2)OCCO3)c1	-9	4	3	45*!	0	-1
Cc1c(/C=C(\C#N)C(=O)NCc2ccccc2)cc(C#N)n1C	5	-4	-7	3	35*	-3
COCCN1CCCc2ccc(NS(=O)(=O)c3c(C)c(C)c(C)c(C)c3C)cc21	·	·	·	38*	·	·
O=S(=O)(Nc1nc2ccccc2nc1NCC1CCCO1)c1ccccc1 (stereo not given)	-4	7	7	5	41*	1
O=C(Cc1cccs1)Nc1cc(SCCO)cc([N+](=O)[O-])c1	-6	0	3	2	4	11*
O=C(c1ccccc1)c1ccc(C(=O)N2CCN(c3ccc(O)cc3)CC2)cc1	-5	1	2	7	0	1
Cc1ccc(S(=O)(=O)Nc2ccccc2C(=O)Nc2ccc(-c3nc4ccc(C)cc4s3)cc2)cc1	·	·	·	-2	·	·
COc1cc(Cn2c3ccc(NC(=O)CCc4cccnc4)cc3c(=O)n2C)ccc1F	·	177*	·	·	3	·
O=C(Nc1ccccc1C(=O)NCc1ccccc1)c1ccccc1	?	3	-8	-25	-7	-2
Cc1cc(-c2nc3ccccc3s2)ccc1N	·	+	·	-13	37*	·
Cc1nn(CC(O)COc2ccc3c(C)cc(=O)oc3c2)c(C)c1Cl (stereo not given)	·	·	·	-8	·	·
Nc1nc(NCCN2CCOCC2)nc(NCc2ccccc2)c1[N+](=O)[O-]	-6	-3	-5	-1	48*	-5
Cc1c(N=Nc2c(O)n(Cc3ccccc3)c(=O)[nH]c2=O)c(=O)n(-c2ccccc2)n1C	-3	-5	-35	7	36*	-1
Oc1ccc(C=NN=Cc2ccco2)c(O)c1	·	-3	·	-6	41*	·
O=C(COc1ccc2ccc(=O)oc2c1)NC1CCS(=O)(=O)C1 (stereo not given)	-6	21	4	-7	19	1
O=S(=O)(Nc1ccc2c(c1)CCCN2S(=O)(=O)c1ccc(F)cc1)c1cccc(Cl)c1	·	·	·	-7	·	·
Brc1ccc(-c2cn3cccnc3n2)cc1	2	139*	-1	-2	17	2
CSC1=NCCN1C(=O)COc1ccc(Cl)cc1	·	·	·	-3	·	·
COc1ccc(Nc2nnc(SCC(=O)c3cc4ccccc4o3)s2)cc1	-6	3	-34	12	37*	1
O=C(N/N=C/c1cnc2ccccc2n1)c1cccc(F)c1	5	-3	4	·	37*	1
CC1CCCN(S(=O)(=O)c2ccc(C(=O)Nc3nnc(Cc4cccs4)o3)cc2)C1 (stereo not given)	·	·	·	37*	·	·
COc1cc(NC(=O)CCCn2nc(-c3ccc(Cl)cc3)ccc2=O)cc(OC)c1	·	·	·	-4	·	·
SMILES	Mtb betalactam	Mtb FBA inh	Rv3671c protease	PriA SSB inh	GDH-TPI counter	UGM FP inh
COC(=O)c1ccc2nc(C)cc(Nc3ccc(N(C)C)cc3)c2c1	93	1	5	11	5	6
Cc1cc(Cl)ccc1NC(=O)C(C)Oc1ccc(Cl)cc1C (stereo not given)	·	·	·	-12	·	·
O=C(Oc1ccc(C=NO)cc1)c1ccccc1Cl	·	·	·	-3	·	·
COc1cc(NC(=O)CSc2ccc(-c3ccccn3)nn2)cc(OC)c1	100	1	-1	78*	-4	-1
CCS(=O)(=O)Nc1ccc2c(c1)N(CCOC)CCC2	·	·	·	-14	·	·
COc1ccc(Cl)cc1C(=O)NCCN1CCN(c2ccccc2OC)CC1	·	·	·	-1	·	·
O=C(NCCC1=CCCCC1)C(=O)NCC1(O)CCCC1	·	·	·	-22	·	·
N#C/C(=C\Nc1ccccc1O)c1nc2ccccc2o1	2	-1	4	5	33*	3
CC(C)c1c(C(=O)N/N=C/C=C/c2ccccc2)nnn1-c1nonc1N	2	-1	4	·	39*	-1
N#Cc1nccnc1N1CCC(CNC(=O)c2cc(Br)cs2)CC1	·	·	·	-45	·	·
CC(C)c1ccc(/C=C2\SC(=O)N(CC(=O)NCCCn3ccnc3)C2=O)cc1	70	2	0	0	47*	0
